Test results published in PubChem BioAssay AID436 (Emory University Molecular Libraries Screening Center, 2006).
In all, about 72,000 compounds went through this assay and about 350 (0.49%) were called active.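 The calls were made as follows: active = activity remaining at or below 50% of control, provided the compound also passes the data quality filters; inactive = the rest, including low values that fail the filters.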 What follows is part of a selection rich in actives, with near analogues and random picks from the rest.

biological target: Ubiquitin carboxyl-terminal hydrolase BAP1 (Homo sapiens) (UniProt Q92560); test: inhibitors of BAP1 deubiquitinase, primary screen, biochemical, Ub-AMC fluorescence, kinetic (AID 436); settings: recombinant BAP1, Ub-AMC hydrolysis fluorescence kinetic; at 20 µM; stronger effect = lower value;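 also: 100% = DMSO wells rate and 0% = substrate alone blank rate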
Sequence (Q92560 whole entry, looked up): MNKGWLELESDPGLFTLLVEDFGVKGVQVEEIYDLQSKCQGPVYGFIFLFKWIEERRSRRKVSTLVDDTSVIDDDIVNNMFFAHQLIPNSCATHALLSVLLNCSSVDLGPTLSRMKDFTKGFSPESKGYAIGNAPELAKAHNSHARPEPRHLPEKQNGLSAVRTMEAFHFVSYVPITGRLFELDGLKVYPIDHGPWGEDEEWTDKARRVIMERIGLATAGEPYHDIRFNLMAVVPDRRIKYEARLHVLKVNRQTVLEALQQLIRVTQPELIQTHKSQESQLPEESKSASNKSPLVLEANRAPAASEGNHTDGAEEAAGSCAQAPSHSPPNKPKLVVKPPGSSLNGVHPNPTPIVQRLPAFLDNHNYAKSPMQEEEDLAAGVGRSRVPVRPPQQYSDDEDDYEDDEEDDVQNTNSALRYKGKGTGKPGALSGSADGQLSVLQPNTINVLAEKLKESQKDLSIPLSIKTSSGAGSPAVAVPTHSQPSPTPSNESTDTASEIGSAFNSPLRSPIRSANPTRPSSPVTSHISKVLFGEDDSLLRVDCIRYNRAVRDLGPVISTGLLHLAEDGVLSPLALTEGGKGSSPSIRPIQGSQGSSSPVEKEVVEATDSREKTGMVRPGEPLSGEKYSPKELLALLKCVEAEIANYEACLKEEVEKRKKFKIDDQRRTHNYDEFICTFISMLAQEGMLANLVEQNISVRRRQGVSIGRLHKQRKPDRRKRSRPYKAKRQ

Activity remaining (% of control), active:
CCCCNC(=O)c1c[nH]c2ccc(S(=O)(=O)Nc3ccc(OCC)cc3)cc2c1=O 32.9%, CCC(c1nnnn1C1CCCC1)N(Cc1cccs1)Cc1cc2cccc(C)c2[nH]c1=O (centres undefined) 49.7%, C=CCn1c2ccccc2c2nnc(SC(CC)C(=O)Nc3nc(C)c(C(=O)OCC)s3)nc21 (centres undefined) 42%, N#Cc1c(/N=C/N2CCCC2)oc(-c2ccccc2)c1-c1ccccc1 41.5%, CCOc1ccc(CN(Cc2ccco2)C(c2cccs2)c2nnnn2C(C)(C)C)cc1 (centres undefined) 36.6%, O=S(=O)(c1cccc(S(=O)(=O)N2CCC(n3nnc4ccccc43)CC2)c1)N1CCCCC1 42.6%, Fc1ccc(-c2ccc(-c3nn4c(-c5ccco5)nnc4s3)o2)cc1 49.1%

Activity remaining (% of control), inactive:
COc1ccc(NC(=O)c2cc3ccccc3oc2=O)cc1Cl 75.5%, CCCOC(=O)c1cccc(NC(=O)COc2cccc(Cl)c2)c1 91.3%, Cc1nc(-c2ccc(NC(=O)c3cccc(Br)c3)cc2)cs1 162%, COc1ccc(NC(=O)c2sc(-c3ccccc3)nc2C)cc1 117%, COc1ccc(C2CC(c3c(-c4ccccc4)c4cc(Br)ccc4[nH]c3=O)=NN2C(=O)c2ccncc2)cc1 (centres undefined) 97.8%, COc1ccc(C2C(N3C(=O)c4cccc([N+](=O)[O-])c4C3=O)C(=O)N2c2ccc(C)c(C)c2)cc1OC (centres undefined) 85.8%, O=C1NCCCC1C1=NC(CO)(CO)CO1 (centres undefined) 82.8%, COc1ccc(C(=O)Nc2ccc3oc(-c4ccc(C)cc4)nc3c2)cc1[N+](=O)[O-] 77%, CCCOC(=O)c1ccc(NC(=O)c2ccc(OC)cc2)cc1 167%, Cc1ccc(S(=O)(=O)NCCN=Cc2ccc3c(c2)OCO3)cc1 99.1%, CCOC(=O)C(=O)N1c2ccccc2C(C)(c2ccccc2)CC1(C)C (centres undefined) 108%, O=C(Cc1cccc2ccccc12)Nc1ccccc1-c1nc2ccccc2s1 75.2%, COc1ccc(-n2nc3cc(C)c(NC(=O)c4ccc(Br)o4)cc3n2)cc1 63%, CCC(C)(C)n1nnnc1C(c1cccs1)N1CCN(Cc2ccccc2)CC1 (centres undefined) 85.8%, Cc1c(N=Cc2cc(Br)ccc2O)c(=O)n(-c2ccccc2)n1C 106%, COc1cc(-c2nnc(SCC(=O)c3ccc(Cl)cc3)o2)cc(OC)c1OC 135%, O=C(CSc1nc2sc3c(c2c(=O)[nH]1)CCCC3)NCc1ccccn1 170%, FC(F)(F)c1nnc2sc(-c3ccco3)nn12 92.7%, COCCc1nnc(NC(=O)c2ccc([N+](=O)[O-])cc2)s1 111%, Cc1ccccc1C(=O)Nc1ccc(C(=O)Nc2cccc(C(F)(F)F)c2)cc1 194%, Cn1c(C(C)(O)C(O)(c2ccccc2)c2ccccc2)nc2ccccc21 (centres undefined) 90.5%, O=C(Nc1nnc(CCS(=O)(=O)c2ccc3ccccc3c2)s1)c1ccc(F)cc1 64.8%, O=C(NCc1ccccc1)c1nn2c(C(F)(F)F)cc(-c3ccccc3)nc2c1Br 70%, CCOC(=O)c1ccc2nc(C34CC5CC(CC(C5)C3)C4)ccc2c1 126%, Cc1cccc(C(C)C)c1NC(=O)c1ccco1 233%, O=C(O)CCCC(=O)NC1=NCCS1 91.1%, CC(C)(C)C(=O)Nc1ccc(C(=O)Nc2nccs2)cc1 63.4%, COc1ccc(-n2nc3c(c2NC(=O)Cc2ccccc2)CSC3)cc1 73.5%, O=C(Nc1ccc(-c2nc3ccccc3o2)cc1)c1ccc(S(=O)(=O)N2CCCCC2)cc1 288%, COC(=O)C1=C(C)Nc2nnnn2C1c1ccccc1 (centres undefined) 171%, CCc1ccc2oc(-c3cccc(NC(=O)c4ccccc4Br)c3)nc2c1 56.4%, COc1cccc(NS(=O)(=O)c2ccc3[nH]cc(C(=O)NCCCOC(C)C)c(=O)c3c2)c1 79.5%, O=C(Nc1cc2cccc([N+](=O)[O-])c2oc1=O)c1ccccc1[N+](=O)[O-] 61.5%, Cc1nc2sc3ccccc3c2s1 122%, O=C(Nc1cccc(-c2nc3ccccc3o2)c1)C1CCCCC1 79.6%, COc1ccc(OC)c(NC(=O)c2cc(Cl)ccc2[N+](=O)[O-])c1 90.2%, Cc1ccc(C=Cc2ccncc2)cc1 139%, S=c1[nH]nc(COc2ccccc2)o1 52.5%, CC(C)(C)c1ccc(C(=O)Nc2nnc(Cc3ccc(F)cc3)s2)cc1 75.1%, O=C(Cn1c(=O)sc2ccccc21)Nc1nc2c(s1)CCCC2 79.8%, Cc1cc(C)cc(NC(=O)CCN2C(=O)c3ccccc3C2=O)c1 49.9%, O=c1oc2ccccc2cc1-c1nnc(-c2ccccc2)o1 380%, CCCOc1ccc(C(=O)Nc2c(C)ccc3nsnc23)cc1 203%, O=C(O)CCC(=O)Nc1ccc([N+](=O)[O-])cc1 64.9%, Cc1ccc(S(=O)(=O)N2CCC(N3CCCCCC3)CC2)cc1 79.2%, CCC(=O)OCC1OC(n2ccc(=O)[nH]c2=O)CC1OC(=O)CC (centres undefined) 130%, Fc1ccc2nc(N3CCCCC3)sc2c1 108%, COc1ccc(C=Nc2sc(C)c(C)c2C#N)cc1 103%, CCOC(=O)C(C(=O)OCC)n1ccc(=O)[nH]c1=O 71.2%, O=c1[nH]c2cc(Cl)ccc2c(-c2ccccc2)c1Sc1ncn[nH]1 98.9%, COc1cc(C(=O)Nc2ccc(Cl)cc2[N+](=O)[O-])cc(OC)c1OC 87.7%, CCOC(=O)c1c(N=c2oc3ccccc3cc2C(=O)Nc2ccc(F)cc2)sc(C)c1C 63.1%, COc1ccc(C(=O)n2nnc3ccccc32)cc1 95.3%, CC(=O)CCN1C(=O)C(=O)c2ccccc21 83.2%, Cn1c(=N)n(CC(O)c2cccs2)c2ccccc21 (centres undefined) 85.6%, CCOc1ccc(C(=O)Nc2ccc3c(c2)oc2ccccc23)cc1 144%, O=C(Nc1ccccc1F)c1ccc([N+](=O)[O-])cc1Cl 205%, COc1ccc(N2C(=O)CSC2c2cc(Br)ccc2OC)cc1 (centres undefined) 80.4%, CN1C(=O)C(=O)/C(=C(/O)c2ccc(F)cc2)C1c1ccc(F)cc1 (centres undefined) 58.4%, O=C(Nc1nc2ccccc2s1)C1CC(=O)N(c2ccccc2Cl)C1 (centres undefined) 204%, CCc1ccc(OC(=O)c2cc3cc(Br)ccc3oc2=O)cc1 80.8%, COC(=O)c1ccc(C(=O)Nc2cccc3c2C(=O)c2ccccc2C3=O)cc1 177%, Cn1c(C#CC(C)(C)O)cc2ccccc21 106%, O=C(Nc1ccc(-c2cn3ccccc3n2)cc1)c1ccc(Br)cc1 63.1%, O=[N+]([O-])c1ccc(C=Nc2nc3c(s2)CCCC3)cc1 113%, CCOc1ccc(Nc2cc(C)nc3ncnn23)cc1 112%, Cc1nnc2sc(-c3ccco3)nn12 63.2%, CC(C)C(O)(c1ccccc1)c1cc[n+](C)cc1 (centres undefined) 229%, COc1cccc(NC(=O)c2ccc(N(Cc3ccccc3)S(C)(=O)=O)cc2)c1 89.5%, COc1ccccc1NS(=O)(=O)c1cc(C(=O)c2ccc(Br)cc2)ccc1C 78.7%, COc1ccc(-c2csc(NC(=O)c3ccc(S(=O)(=O)N4CC(C)CC(C)C4)cc3)n2)cc1C (centres undefined) 92.9%, CC(C)(C)n1nnnc1C(c1cccs1)N(Cc1cccnc1)CC1CCCO1 (centres undefined) 80.9%, CCCCOc1ccc(C(=O)Nc2nc3ccc4nc(C)sc4c3s2)cc1 167%, CC1=C(C(=O)OC(C)C)C(c2ccc(O)c([N+](=O)[O-])c2)C2=C(CCCC2=O)N1 (centres undefined) 90.5%, CCn1c(N2CCCC2)nc2c1c(=O)n(C)c(=O)n2C 117%, COc1ccc(CCNC(=O)c2cccc([N+](=O)[O-])c2C)cc1 86.2%, COc1ccc(C(=O)Nc2c[nH]c(=O)[nH]c2=O)cc1OC 54.8%, Nc1nnc(-c2ccccc2SCc2ccc(F)cc2)s1 68.2%, Cc1ccc(OCC(=O)Nc2ccc(C)c(Cl)c2)cc1C 81.6%, Cc1ccc(S(=O)(=O)CCc2nnc(NC(=O)c3ccc(C(C)(C)C)cc3)s2)cc1 50.6%, O=C1c2ccccc2-c2onc3c(N4CCCC4)ccc1c23 60.4%, CCCCOC(=O)C1=C(C)NC2=C(C(=O)CCC2)C1c1ccc(OCC)c(OC)c1 (centres undefined) 72.5%, NC(=O)c1ccccc1NC(=O)COc1ccc([N+](=O)[O-])cc1 138%, CC(=O)NCCN1C(=O)C(=O)/C(=C(/O)c2ccc(Cl)cc2)C1c1ccccc1F (centres undefined) 108%, CC(=O)c1cccc(S(=O)(=O)N2CCC(n3nnc4cc(F)ccc43)CC2)c1 84.8%, Cc1ccc(S(=O)(=O)Nc2cccc(F)c2)cc1C(=O)O 98.5%, Cc1cc(O)c2c(=O)c(-c3csc(C)n3)c(C(F)(F)F)oc2c1 130%
